system: T1, BIKE; conditions: concentration: 1 μM,replicates: in singlicate; n = 1
T1 construct: gene BMP2K
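Also: KINOMEscan kinase panel screen.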

Row | Structure (SMILES) | %Inh
1 | CS(=O)c1ccc(-c2coc3ccc(-c4n[nH]c(=O)o4)cc23)cc1 (centres unmarked) | 17%
2 | O=C(Nc1cccc(Oc2ccc3nccn3n2)c1)Nc1cccc(C(F)(F)F)c1 | 11%
3 | CCNCC(Cc1ccccc1)NC(=O)c1cc(Br)c(-c2ccnc3[nH]ccc23)s1.Cl.Cl (centres unmarked) [GSK1383280] | 79%
4 | COC(=O)Nc1nc2cc(Oc3ccc(NC(=O)Nc4cc(C(F)(F)F)ccc4Cl)cc3)ccc2[nH]1.Cl [GW697465] | 8%
5 | COc1cc2nccc(Nc3ccc(Oc4ccccc4)cc3)c2cc1OC.Cl [GI261656] | 6%
6 | Cc1ccc2c(-c3ccnc(Nc4ccc(C(F)(F)F)cc4)n3)cnn2n1 [GW819776] | 12%
7 | O=C(Nc1ccccc1)c1cccc(Oc2ccc3nccn3n2)c1 | 5%
8 | C[C@@H](Oc1cc(-n2cnc3cc(-c4ccncc4)ccc32)sc1C(N)=O)c1ccccc1Cl [GSK479719] | 98.6%
9 | CS(=O)(=O)Nc1ccc(-c2ccnc3[nH]ccc23)cc1 [GSK993273] | 97.5%
10 | NC(=O)c1ccc(-c2cc3ncnc(SCC(=O)O)c3s2)cc1 | 1%
11 | CN(c1ccc2c(c1)nc(NCc1ccc(F)cc1)n2C)c1ccnc(Nc2ccc(CS(C)(=O)=O)cc2)n1.Cl [GW813244] | 33%
12 | Cn1ccc2ncnc(Oc3ccc(NC(=O)Nc4cccc(C(F)(F)F)c4)c(F)c3)c21 | 18%
13 | CCOC(=O)N1CCC(n2cnc(-c3ccc(F)cc3)c2-c2ccnc(N)n2)CC1 [SB-219952] | 4%
14 | Cc1cccc2c(-c3ccncc3)c(-c3ccc(F)cc3)nn12.Cl [GW461487] | 3%
15 | N#Cc1cccc(C(=O)NC2CCN(c3ccnc(Nc4ccc(F)cc4)n3)C2)c1 (centres unmarked) [GSK1379708] | 22%
16 | Cc1n[nH]c2cc(Nc3ccnc(Nc4cccc(CN5CCOCC5)c4)n3)ccc12 [GW682569] | 98.1%
17 | Cn1cc(-c2cccc3c(N)c(C(N)=O)nnc23)cn1 | 70%
18 | Nc1nccc(-c2ccc3c(N)n[nH]c3c2)n1 [GSK1034945] | 94.4%
19 | C[C@@H]1CNc2c(sc3ccc4nc(-c5ccc(O)cc5)ccc4c23)C(=O)N1 | 0%

Row | Structure (SMILES) | %Inh
20 | COc1cccc(C2=C(Nc3cccc(Cl)c3)C(=O)NC2=O)c1 [SB-341556] | 34%
21 | CCn1c(-c2nonc2N)nc2cncc(Br)c21 [SB-738004] | 23%
22 | COc1cc2c(Nc3ccc(NC(=O)c4ccccc4)cc3)ncnc2cc1OCCCN1CCOCC1 [GSK301329] | 28%
23 | O=C1NCCc2[nH]c(-c3ccncc3)cc21 | 33%
24 | Cc1ccc(Nc2ccnc(Nc3ccc4c(c3)CS(=O)(=O)C4)n2)cc1O.Cl [GW579362] | 99.8%
25 | O=C(Nc1n[nH]c2cc(-c3ccco3)ccc12)C1CC1 [SB-737447] | 53%
26 | CN(c1cccc(CNc2nc(Nc3ccc4c(c3)CC(=O)N4)ncc2C(F)(F)F)c1)S(C)(=O)=O | 95%
27 | Cc1ccc(C(=O)Nc2ccc(Oc3ccc4nc(NC(=O)C5CC5)cn4c3)c(F)c2)c(=O)n1-c1ccccc1 | 4%
28 | COC(=O)c1cccc(NC(=O)NC2CCN(c3ccnc(NCc4ccc(F)cc4)n3)CC2)c1 [GSK1379860] | 13%
29 | Cl.c1ccc(Oc2ccc(Nc3ccnc4cc(-c5ccc(CN6CCNCC6)o5)ccc34)cc2)nc1 [GW567142] | 0%
30 | O=C(NCC1CC1)c1ccc(-c2cc(C(=O)NC3CC3)ccc2F)cc1 [GW810445] | 0%
31 | C[C@@H](Oc1cc(-n2cnc3cc(-c4cnn(C)c4)ccc32)sc1C(N)=O)c1ccccc1Cl [GSK580432] | 100%
32 | CC(C)c1nc(-c2cccc(NS(=O)(=O)c3ccccc3)c2)c(-c2ccnc(Nc3ccc4c(c3)CN(C)CC4)n2)s1 [GSK1649598] | 0%
33 | C[C@@H](Oc1cc(-n2cnc3ccc(-c4ccncc4)cc32)sc1C(N)=O)c1ccccc1Cl [GSK483724] | 92.9%
34 | CCn1c(-c2nonc2N)nc2cncc(CNC3CCNCC3)c21.Cl [SB-747651] | 0%
35 | CC(C)S(=O)(=O)N1CCN(Cc2ccc3c(c2)nc(NC(=O)c2ccsc2)n3C[C@H](O)c2ccccc2)CC1 [GW635815] | 57%
36 | COc1cc(Nc2nccc(N3CCC(NC(=O)c4cccc(C#N)c4)C3)n2)cc(OC)c1OC (centres unmarked) [GSK1379751] | 90%
37 | Cc1ccc(CC(=O)N2CCc3cc(-c4cn(C)c5ncnc(N)c45)ccc32)cc1 [GSK2634758] | 16%

system: BLK; conditions: concentration: 1 μM,replicates: in singlicate; n = 1

Row | Structure (SMILES) | %Inh
38 | CS(=O)c1ccc(-c2coc3ccc(-c4n[nH]c(=O)o4)cc23)cc1 (centres unmarked) | 4%
39 | O=C(Nc1cccc(Oc2ccc3nccn3n2)c1)Nc1cccc(C(F)(F)F)c1 | 9%
40 | CCNCC(Cc1ccccc1)NC(=O)c1cc(Br)c(-c2ccnc3[nH]ccc23)s1.Cl.Cl (centres unmarked) [GSK1383280] | 0%
41 | COC(=O)Nc1nc2cc(Oc3ccc(NC(=O)Nc4cc(C(F)(F)F)ccc4Cl)cc3)ccc2[nH]1.Cl [GW697465] | 63%
42 | COc1cc2nccc(Nc3ccc(Oc4ccccc4)cc3)c2cc1OC.Cl [GI261656] | 99.2%
43 | Cc1ccc2c(-c3ccnc(Nc4ccc(C(F)(F)F)cc4)n3)cnn2n1 [GW819776] | 0%
44 | O=C(Nc1ccccc1)c1cccc(Oc2ccc3nccn3n2)c1 | 9%
45 | C[C@@H](Oc1cc(-n2cnc3cc(-c4ccncc4)ccc32)sc1C(N)=O)c1ccccc1Cl [GSK479719] | 0%
46 | CS(=O)(=O)Nc1ccc(-c2ccnc3[nH]ccc23)cc1 [GSK993273] | 0%
47 | NC(=O)c1ccc(-c2cc3ncnc(SCC(=O)O)c3s2)cc1 | 0%
48 | CN(c1ccc2c(c1)nc(NCc1ccc(F)cc1)n2C)c1ccnc(Nc2ccc(CS(C)(=O)=O)cc2)n1.Cl [GW813244] | 57%
49 | Cn1ccc2ncnc(Oc3ccc(NC(=O)Nc4cccc(C(F)(F)F)c4)c(F)c3)c21 | 22%
50 | CCOC(=O)N1CCC(n2cnc(-c3ccc(F)cc3)c2-c2ccnc(N)n2)CC1 [SB-219952] | 1%
51 | Cc1cccc2c(-c3ccncc3)c(-c3ccc(F)cc3)nn12.Cl [GW461487] | 22%
52 | N#Cc1cccc(C(=O)NC2CCN(c3ccnc(Nc4ccc(F)cc4)n3)C2)c1 (centres unmarked) [GSK1379708] | 32%
53 | Cc1n[nH]c2cc(Nc3ccnc(Nc4cccc(CN5CCOCC5)c4)n3)ccc12 [GW682569] | 0%
54 | Cn1cc(-c2cccc3c(N)c(C(N)=O)nnc23)cn1 | 6%
55 | Nc1nccc(-c2ccc3c(N)n[nH]c3c2)n1 [GSK1034945] | 25%
56 | C[C@@H]1CNc2c(sc3ccc4nc(-c5ccc(O)cc5)ccc4c23)C(=O)N1 | 0%

Row | Structure (SMILES) | %Inh
57 | COc1cccc(C2=C(Nc3cccc(Cl)c3)C(=O)NC2=O)c1 [SB-341556] | 72%
58 | CCn1c(-c2nonc2N)nc2cncc(Br)c21 [SB-738004] | 0%
59 | COc1cc2c(Nc3ccc(NC(=O)c4ccccc4)cc3)ncnc2cc1OCCCN1CCOCC1 [GSK301329] | 96.7%
60 | O=C1NCCc2[nH]c(-c3ccncc3)cc21 | 15%
61 | Cc1ccc(Nc2ccnc(Nc3ccc4c(c3)CS(=O)(=O)C4)n2)cc1O.Cl [GW579362] | 99.5%
62 | O=C(Nc1n[nH]c2cc(-c3ccco3)ccc12)C1CC1 [SB-737447] | 0%
63 | CN(c1cccc(CNc2nc(Nc3ccc4c(c3)CC(=O)N4)ncc2C(F)(F)F)c1)S(C)(=O)=O | 0%
64 | Cc1ccc(C(=O)Nc2ccc(Oc3ccc4nc(NC(=O)C5CC5)cn4c3)c(F)c2)c(=O)n1-c1ccccc1 | 99.3%
65 | COC(=O)c1cccc(NC(=O)NC2CCN(c3ccnc(NCc4ccc(F)cc4)n3)CC2)c1 [GSK1379860] | 24%
66 | Cl.c1ccc(Oc2ccc(Nc3ccnc4cc(-c5ccc(CN6CCNCC6)o5)ccc34)cc2)nc1 [GW567142] | 86%
67 | O=C(NCC1CC1)c1ccc(-c2cc(C(=O)NC3CC3)ccc2F)cc1 [GW810445] | 30%
68 | C[C@@H](Oc1cc(-n2cnc3cc(-c4cnn(C)c4)ccc32)sc1C(N)=O)c1ccccc1Cl [GSK580432] | 89%
69 | CC(C)c1nc(-c2cccc(NS(=O)(=O)c3ccccc3)c2)c(-c2ccnc(Nc3ccc4c(c3)CN(C)CC4)n2)s1 [GSK1649598] | 99.6%
70 | C[C@@H](Oc1cc(-n2cnc3ccc(-c4ccncc4)cc32)sc1C(N)=O)c1ccccc1Cl [GSK483724] | 31%
71 | CCn1c(-c2nonc2N)nc2cncc(CNC3CCNCC3)c21.Cl [SB-747651] | 8%
72 | CC(C)S(=O)(=O)N1CCN(Cc2ccc3c(c2)nc(NC(=O)c2ccsc2)n3C[C@H](O)c2ccccc2)CC1 [GW635815] | 65%
73 | COc1cc(Nc2nccc(N3CCC(NC(=O)c4cccc(C#N)c4)C3)n2)cc(OC)c1OC (centres unmarked) [GSK1379751] | 0%
74 | Cc1ccc(CC(=O)N2CCc3cc(-c4cn(C)c5ncnc(N)c45)ccc32)cc1 [GSK2634758] | 31%
